Data on 14 molecules can be found in PubChem BioAssay (NCI).

This is part of a sample that, as a whole, favours compounds with a hit. Of some 83,000 tested, about 20% had one in any assay.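 Growth was measured after 48 h exposure to one concentration of compound in 96-well plates. Values under 10 count as active.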 Values without a mark were called inactive. Active and inactive are the calls of the source.

Common to all, as to test: NCI-60 one-dose screen, 48 h (100 = growth as untreated, 0 = no growth, -100 = all killed)
Common to all, as to details: 10 µM unless noted

Assay [1] relates to SR leukemia.
Assay [2] deals with RPMI-8226 leukemia.
For assay [3], the system named is OVCAR-5 ovarian.
Assay [4] concerns OVCAR-4 ovarian.
Assay [5] deals with SK-OV-3 ovarian.
Assay [6] has as its system IGROV1 ovarian.
Assay [7] deals with OVCAR-3 ovarian.
In assay [8] the test system is HS 578T breast.
Assay [9] concerns NCI/ADR-RES ovarian.

As to `CNC(=O)c1c(NC(=O)c2ccc(C(F)(F)F)cc2)sc2c1CCC(=O)C2`, the growth in assay [1] is 3.07% (active); in [2] it was -27% (active); in [3] it was -44.7% (active); in assay [4], -81.5% (active); in [5] it was 0.374% (active); in [6], -4.58% (active). Besides, the growth in assay [7] is -6.89% (active); in assay [8] it was 12.2%; in assay [9], -4.29% (active).

`O=C1/C(=C/c2ccc(Cl)c(Cl)c2)CN(C(=O)C(Cl)Cl)C/C1=C\c1ccc(Cl)c(Cl)c1`: the growth is 4.68% (active) in assay [1]; -27.9% (active) in assay [2]; -69.1% (active) in [3]; -16.8% (active) in [4]; 25.2% in [5]; -74.3% (active) in assay [6]. For the same molecule, the growth in assay [7] was -97.9% (active); in [8], -5.11% (active); in assay [9] it was 3.64% (active).

`c1cnc2[nH]cc(-c3csc(-c4cn(CCCN5CCOCC5)c5ccccc45)n3)c2c1`: the growth in assay [1] was 2.93% (active); in assay [2], 24.4%; in assay [3], 62.1%; in [4], 45.1%; in assay [5], 73.4%; in assay [6], 35.3%. The values for the growth in [7], in assay [8] and in assay [9] were 64.4%, 28.5% and 60.1%, respectively.

As for `CSc1nc2sc3c(c2c(=O)n1-c1ccc([N+](=O)[O-])cc1)CCCCC3`, the growth in assay [1] was 85.4%; in assay [2], 99.4%; in assay [3], 87.8%; in assay [4], 82.4%; in assay [5], 69.5%; in assay [6], 84.8%. Further, the growth in assay [7] is 103%; in [8] it was 82.3%; in assay [9], 89.6%.

As for `CCOc1ccc(NC(=O)CSc2oc(-c3ccccc3)nc2S(=O)(=O)c2ccc(F)cc2)cc1`, the growth in assay [1] is 69.8%; in assay [2], 73%; in [3], 103%; in [4] it was 66.1%; in assay [5], 77.5%; in assay [6], 94.8%. In addition, the values for the growth in assay [7] and in [8] were 64.9% and 74.2%, respectively.

For `CN(C)CCCC1(c2ccc(F)cc2)OCc2cc(-c3cncc4ccccc34)ccc21` (stereo not drawn), the growth was -3.26% (active) in [1]; 35.3% in assay [2]; 70.5% in assay [3]; 43.9% in assay [4]; 59.6% in assay [5]; 22.1% in assay [6]. For the same molecule, the values for the growth in assay [7], in assay [8] and in assay [9] were 47%, 27.5% and 67%, respectively.

`Oc1c(Cl)cc(Cl)c2ccc(Cn3cc(-c4cc(F)cc(F)c4)nn3)nc12`: the growth was -22.2% (active) in assay [1]; 5.12% (active) in [2]; 91% in assay [3]; 56% in [4]; 108% in assay [5]; 85.8% in assay [6]. Besides, the figures for the growth in assay [7], in assay [8] and in assay [9] were 2.47% (active), 88.5% and 108%, respectively.

As for `COC1=CC(c2ccc[nH]2)=N/C1=C\c1[nH]c(C)c(C(=O)OCc2ccccc2)c1C`, the growth in assay [1] was 9.69% (active); in [2] it was -18% (active); in assay [3] it was -38.5% (active); in [4], -36.5% (active); in assay [5], 7.66% (active); in assay [6] it was -33.1% (active). Also, the values for the growth in assay [7], in assay [8] and in assay [9] were -66% (active), -37% (active) and 0.894% (active), respectively.

As to `O=S(=O)(NCCNc1nccc(-c2c(-c3cccc(F)c3)nc3occn23)n1)c1ccc(Br)cc1`, the growth in assay [1] was 65.6%; in assay [2] it was 62.3%; in assay [3] it was 93.8%; in assay [4], 93.9%; in [5], 99.8%; in [6] it was 57.7%. Further, the growth in [7] was 90.1%; in assay [8], 74.6%; in [9] it was 89.8%.

Take `CC(C)OC(=O)c1ccc2[nH]c(O)c(C(=Nc3ccc(N(C)C(=O)CN4CCN(C)CC4)cc3)c3ccccc3)c2c1`: the growth is -20.3% (active) in assay [1]; -28.9% (active) in assay [2]; -36.2% (active) in [3]; -72.3% (active) in [4]; -81.6% (active) in assay [5]; -39.2% (active) in assay [6]. The growth was -75.7% (active) in [7] and -7.07% (active) in [8].

Regarding `COc1ccc(C/C(C)=C(/c2ccc(OCCN3CCCCC3)cc2)c2ccc(OC(=O)NCc3ccccc3)cc2)cc1`, the growth in assay [1] was -58% (active); in [2], -62.3% (active); in [3], -78.6% (active); in [4], -91.4% (active); in assay [5], -93.7% (active); in [6], -71.1% (active). Also, the values for the growth in assay [7], in [8] and in assay [9] were -89.2% (active), -57.6% (active) and -75.7% (active), respectively.

Regarding `O=c1oc2c(cnc3ccccc32)cc1-c1ccsc1`, the growth in [1] was 95%; in assay [2] it was 96.6%; in [3] it was 114%; in assay [4], 88.4%; in assay [5], 104%; in assay [6], 103%. Also, the growth in assay [7] was 108%; in [8], 94.9%.

Turning to `COc1cc(CNC(=O)/C=C/C=C/c2ccc3c(c2)OCO3)ccc1OCc1cn(-c2ccc(C)c(C)c2)nn1`, the growth is 81.5% in assay [1]; 86.3% in assay [2]; 104% in [3]; 46.7% in assay [4]; 86.5% in [5]; 76.1% in [6]. In addition, the growth in [7] was 82.8%; in assay [8] it was 91.4%; in [9] it was 80.5%.

Turning to `COc1cc(CNS(=O)(=O)c2ccc(C)cc2)ccc1OCc1cn(-c2ccc(F)cc2)nn1`, the growth in assay [1] is 78.9%; in [2] it was 61.1%; in assay [3], 102%; in assay [4], 72.2%; in assay [5], 85.2%; in assay [6], 94.1%. In addition, the growth in [7] was 91.1%; in assay [8], 97.8%; in assay [9] it was 85.8%.
